The supplement of paper PMC6555819

These sequences were tested on RARa:RXR (NR concentration 270 nM, RXRa partner concentration 90 nM) (assay: PBM binding z-score (relative to random genomic background probes); higher = stronger binding; sequences stand for … in GC…GCGATTGACAGCGTAGAATGAAGG).
How it was run: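 For binding z-scores, the reference was random background probes on custom Agilent 4×180K protein-binding microarrays. These arrays were incubated 1 h with ligand-free nuclear receptor dimers in PBS pH 7.4, 2% milk, 0.02% Triton X-100, 1 mM DTT, 0.2 mg/mL BSA and 0.4 mg/ml salmon testes DNA. Fluorescence was scanned after antibody detection of each partner (one per run) and regression-normalized.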

Compared with CATACAGGTTCAGCTAGGCCAGAGTAGGGACGGC, TCGAGTAGGTTAGTCGGTGCATTCAGCCAACATA is lower in PBM binding z-score: 0.691 for the first, 0.0978 for the second.

First: CAACCTAGGTCACAGAGGTCAAAGTCCGTGCGTA
Second: ATACCAAGGTGATGGTGAGGTCGTTGATACTAAC
The PBM binding z-score of the first is higher: 7.87 for the first, 1.47 for the second.

First: ATCTCTAGGTAACCAACTTCAGTGAATGCCGAAC
Second: CGGCAAAGTTCAAGGTAACGTAACAGAAAGCAGC
The PBM binding z-score of the first is lower: 0.0512 for the first, 3.29 for the second.

Compared with CCTGCTTGGTCAATGGTCAGCTAAAGCAGCTCGC, CGTCCAAGGTCAGAGAGATCAGTGAATGCCGAGT is higher in PBM binding z-score: 0.00711 for the first, 3.01 for the second.

First: ACAGGCAGGTGAGTGAAGGTAACTCAGCTGGACG
Second: TCTAGCGGGCCAGAGGGTCACTCAAGAGGTACGG
The PBM binding z-score of the first is lower: -0.019 for the first, 2.17 for the second.

Going from TCTATTAGCTGAAGGGCAACCGACGAGTCCGTTT to TCTTGTAGATCAATAGACGTTAAGAAAGTGCGCT, the PBM binding z-score falls from 0.362 to 0.0974.

Going from CCTACTGGGCCACAAAAGGTCATTGATTCAGTGA to TAGCCTAGGGCAGATCGGGCCAGTATACGCTATA, the PBM binding z-score falls from 4.9 to 0.406.

First: CCTTACGGGTCAAGGTTACAGCACGGGTGGTACG
Second: CTTACTGGGCCAAAAAGGTCATTGATGCCGATAA
The PBM binding z-score of the first is lower: 4.47 for the first, 5.16 for the second.

Compared with CATACAAGGTCAGCTAGGCCAGAGTAGGGACGGC, CCGGCTGGGGCAAGGTTACCATAACGCACAGCCA is lower in PBM binding z-score: 3.43 for the first, 0.922 for the second.

Going from GCAGACAGGTGAAGCGCAGGTAACTCAGGGTGGC to AGTCAAAGTTCACTAGGTAAAGTAAGATTCAGCT, the PBM binding z-score rises from -0.125 to 3.07.

Going from CGTCCAAGGTCAAGGTCAGGGAAAGAGACTCGAA to CAAACTAGGTCACCGGAATGTCAAAGTCCGCATG, the PBM binding z-score falls from 5.45 to 3.53.

Going from TGAATGAGGTTAAAGATAAGGGAACGTGGCGTCG to ATCGAAAGGTCGTCAGGTGAGTATACAGAAAGGC, the PBM binding z-score rises from 2.09 to 3.91.

Going from TCTATTAGTTGAAGGGCATCCGACGAGTCCGTTT to CGTAAAAGTTCAAGGTAACGTAACAGAAAGCAGC, the PBM binding z-score rises from 0.683 to 2.92.

Going from TCAGAGAGGTGAAGGTAACTCAGGTACGCAGTCG to ATCTCTAGGTAAAGTGCAGTGAAAGATCGATAGA, the PBM binding z-score falls from 1.49 to 0.372.

Compared with ATCTCTAGGTAAAAGGTCAGTGAATCCCGAGGAT, TGAATGAGGTTATAGGATCAGGGAACGTTGCAAA is lower in PBM binding z-score: 4.68 for the first, 1.82 for the second.

Going from TGAATGAGGTTAGAGATCAGGGAACGTGGCGTCG to CGTCCATGGTCAGAGAGGTCAGTGAATGCCGAGT, the PBM binding z-score rises from 1.29 to 2.87.

First: TCTGCTAGTTCAACGATGGTCAGCTAATCTGCTA
Second: GATACAGGATCAAGGCCAGAGTACGCGTATTGAT
The PBM binding z-score of the first is higher: 0.475 for the first, -0.382 for the second.

First: CATACTGGGCCATTCAGAGGTCATTGATCATATG
Second: ATCTCTAGGTAAACTTCAGTGAAAGATCGATAGA
The PBM binding z-score of the first is higher: 4.36 for the first, 0.344 for the second.

Compared with TCGAGTAGGTTAGTCGGGGAATTCAGCCAACATA, CTACCAAGTTGAACAAGGTCGTTGATTACTATTC is higher in PBM binding z-score: -0.102 for the first, 1.96 for the second.

First: GCTGCTAGGTCAGGTTGGACAGCTAACGGGTACG
Second: AATACAGGGTCACCGTAGGCCAGAGTACGCACAG
The PBM binding z-score of the first is lower: 0.436 for the first, 5.28 for the second.
